According to PubChem BioAssay (EPA / NIEHS):
“And” between values parts separate entries of the source, which are not always exact repeats. Identical values can stand only once. Results filed as inconclusive are left out. The source made the active and inactive calls. The calls were made as follows, unless noted: active = hit-call score of the fitted dose curve at least 0.9, where 1 is the maximum; inconclusive = response in the unintended direction; inactive = score below 0.9.

Assays:
[1] = TOX21_p53_BLA_p2_viability: Viability Assessment in the Tox21 HCT-116 p53 Agonism Beta-lactamase Assay, Phase 2 (AID 2283591);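 also: compound exposure lasted 16 h at 37 °C; actives lower the ATP signal meaning cytotoxicity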
Method in brief: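 HCT-116 p53-bla cells (4000/well) rested 5 h at 37C, then received compounds in DMSO (217-fold dilution) for 16 h at 37C, 5% CO2. After the CCF4 read, CellTiter-Glo was added; ATP luminescence was read after 30 min at room temperature.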

[2] = molecular target: Cellular tumor antigen p53 (Homo sapiens) (UniProt P04637); test: TOX21_p53_BLA_p2_ratio: Tox21 HCT-116 p53 Agonism Beta-lactamase Assay, Ratio, Phase 2 (AID 2283592)
Method in brief: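 HCT116 cells carrying a p53-responsive beta-lactamase reporter were plated, incubated 5 h at 37C, then dosed with compounds in DMSO (217-fold dilution) for 16 h. CCF4-AM substrate was added for 2 h at room temperature; the 460/530 nm emission ratio gave gain-of-signal activity relative to DMSO.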

[3] = TOX21_p53_BLA_p3_viability: Viability Assessment in the Tox21 HCT-116 p53 Agonism Beta-lactamase Assay, Phase 3 (AID 2283593);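 also: cells exposed to compound for 16 h before reading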
Method in brief: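 HCT-116 cells (4000/well) rested 5 h at 37C, then got DMSO compounds by pin tool (217-fold dilution) for 16 h at 37C, 5% CO2. After the bla read, CellTiter-Glo was added and luminescence read at 30 min, room temperature.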

[4] = molecular target: Cellular tumor antigen p53 (Homo sapiens) (UniProt P04637); test: TOX21_p53_BLA_p3_ratio: Tox21 HCT-116 p53 Agonism Beta-lactamase Assay, Ratio, Phase 3 (AID 2283596)
Method in brief: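 HCT116 p53-bla cells (4000/well) given compound in DMSO (217-fold dilution) after 5 h, incubated 16 h at 37C. CCF4-AM substrate 2 h at room temperature; 460/530 nm emission ratio, gain fitted against DMSO.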

[5] = TOX21_p53_BLA_p4_viability: Viability Assessment in the Tox21 HCT-116 p53 Agonism Beta-lactamase Assay, Phase 4 (AID 2283597);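 also: hits lower the luminescence signal meaning cytotoxicity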
Method in brief: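 HCT116 p53-bla cells (4000/well) rested 5 h at 37C, then received compounds in DMSO (217-fold dilution) for 16 h at 37C, 5% CO2. CellTiter-Glo was added after the CCF4-AM read, and luminescence was read after 30 min at room temperature.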

[6] = molecular target: Cellular tumor antigen p53 (Homo sapiens) (UniProt P04637); test: TOX21_p53_BLA_p5_ratio: Tox21 HCT-116 p53 Agonism Beta-lactamase Assay, Ratio, Phase 5 (AID 2283599)
Method in brief: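 HCT-116 cells carrying a p53-inducible beta-lactamase reporter were seeded at 4000 cells/well and dosed after 5 h with compound in DMSO (217-fold dilution). After 16 h at 37C, CCF4-AM substrate was added for 2 h, and the 460/530 nm emission ratio was scored as gain-of-signal versus DMSO.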

[7] = TOX21_p53_BLA_p5_viability: Viability Assessment in the Tox21 HCT-116 p53 Agonism Beta-lactamase Assay, Phase 5 (AID 2283600)
Method in brief: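 Cells were plated at 4000/well, rested 5 h at 37C, then given compounds in DMSO (217-fold dilution) for 16 h at 37C, 5% CO2. Following the CCF4-AM beta-lactamase read, CellTiter-Glo was added and luminescence was read after 30 min at room temperature.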

[8] = molecular target: Cellular tumor antigen p53 (Homo sapiens) (UniProt P04637); test: TOX21_p53_BLA_p4_ratio: Tox21 HCT-116 p53 Agonism Beta-lactamase Assay, Ratio, Phase 4 (AID 2283601)
Method in brief: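 HCT116 cells carrying an inducible beta-lactamase reporter were plated at 4000 cells/well, rested 5 h, then exposed to compounds in DMSO (217-fold dilution) for 16 h at 37C. CCF4-AM substrate was loaded 2 h at room temperature; 460/530 nm emission ratio scored gain-of-signal versus DMSO.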

[9] = CCTE_Shafer_MEA_dev_per_burst_spike_percent: CCTE's Neural Network Formation Assay for Percent of Spikes in a Burst, Shafer Lab (AID 2284032; active = hit-call score of the fitted dose curve at least 0.9, where 1 is the maximum; inactive = score below 0.9;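 also: fitted as a decrease in burst spike percentage below DMSO baseline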)
Method in brief: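 Rat primary cortical neurons on 16-electrode MEA wells, dosed from plating day 0 for 12 days with renewal on DIV 5 and 9; spikes-in-bursts percentage averaged over bursting electrodes, collapsed as AUC across days 5, 7, 9, 12; loss direction versus DMSO.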

[10] = CCTE_Shafer_MEA_dev_active_electrodes_number: CCTE's Neural Network Formation Assay for Number of Active Electrodes, Shafer Lab (AID 2284040);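 also: potency for loss of active electrodes versus DMSO so lower counts are hits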
Method in brief: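 Primary rat cortical neurons on 16-electrode MEA wells, exposed from day 0 through day 12 with compound renewed at DIV 5 and 9 feeds. Active electrodes (mean firing ≥5 spikes/min) counted at DIV 5, 7, 9, 12; trapezoidal AUC across days, loss-of-signal versus DMSO.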

[11] = CCTE_Shafer_MEA_dev_burst_rate: CCTE's Neural Network Formation Assay for Burst Rate, Shafer Lab (AID 2284042; active = hit-call score of the fitted dose curve at least 0.9, where 1 is the maximum; inactive = score below 0.9;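 also: potency for loss of burst rate below DMSO control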)
Method in brief: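 Rat primary cortical cultures on PEI/laminin MEA; compound from plating, re-dosed at DIV 5, 9 media change. Single-electrode bursts/recording length, well mean of active electrodes; AUC over DIV 5–12 recordings; loss-of-signal vs DMSO.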

[12] = CCTE_Shafer_MEA_dev_bursting_electrodes_number: CCTE's Neural Network Formation Assay for Number of Bursting Electrodes, Shafer Lab (AID 2284043);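 also: potency is for loss of bursting electrodes relative to DMSO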
Method in brief: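 Primary rat cortical neurons were cultured on PEI-coated 48-well MEA plates (16 electrodes/well) and exposed from plating through day 12, with compound renewed at feeds on DIV 5 and 9. Electrodes bursting ≥1 per 2 min were counted on DIV 5, 7, 9, 12; trapezoidal AUC taken.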

[13] = CCTE_Shafer_MEA_dev_burst_duration_mean: CCTE's Neural Network Formation Assay for Mean Burst Duration, Shafer Lab (AID 2284045; active = hit-call score of the fitted dose curve at least 0.9, where 1 is the maximum; inactive = score below 0.9;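 also: curve fitted for loss meaning shorter burst duration than DMSO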)
Method in brief: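 Primary rat cortical neurons on PEI-coated 16-electrode MEA wells, exposed from plating through day 12 with compound renewed at DIV 5 and 9; spontaneous activity recorded days 5, 7, 9, 12. Well-mean burst duration collapsed as trapezoidal AUC, fitted for loss versus DMSO.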

[14] = CCTE_Shafer_MEA_dev_interburst_interval_mean: CCTE's Neural Network Formation Assay for Mean Interburst Interval, Shafer Lab (AID 2284046; active = hit-call score of the fitted dose curve at least 0.9, where 1 is the maximum; inactive = score below 0.9;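 also: well-mean interburst interval of bursting electrodes as AUC over four recording days; curve fitted for decrease in interburst interval relative to DMSO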)
Method in brief: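 Rat cortical neurons, 1.5 x 10^5 cells/well, 48-well MEA; compound from day 0 through DIV 12, media and treatment renewed DIV 5/9. Recordings DIV 5, 7, 9, 12; well-mean interburst interval → trapezoidal AUC, loss direction vs DMSO.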

[15] = CCTE_Shafer_MEA_dev_inter_network_spike_interval_mean: CCTE's Neural Network Formation Assay for Mean Inter-network Spike Interval, Shafer Lab (AID 2284047; active = hit-call score of the fitted dose curve at least 0.9, where 1 is the maximum; inactive = score below 0.9;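 also: potency for a decrease in mean inter-network spike interval below DMSO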)
Method in brief: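 Primary rat cortical neurons on PEI-coated 48-well MEAs (16 electrodes/well) were exposed from plating day 0 to DIV 12, with dosing renewed at DIV 5 and 9. Recordings at DIV 5, 7, 9, 12 were collapsed by trapezoidal AUC, loss-of-signal fit vs DMSO.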

[16] = CCTE_Shafer_MEA_dev_network_spike_number: CCTE's Neural Network Formation Assay for Number of Network Spikes, Shafer Lab (AID 2284048; active = hit-call score of the fitted dose curve at least 0.9, where 1 is the maximum; inactive = score below 0.9;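 also: synchronized bursts across electrodes counted on days 5 7 9 12 and integrated as AUC; fit as a loss of signal meaning fewer network spikes than DMSO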)
Method in brief: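 Primary rat cortical neurons were seeded at 1.5 x 10^5 cells/well on PEI-coated 16-electrode MEA wells with laminin, exposed from plating day 0, compound renewed at DIV 5 and 9. Network spikes were recorded on days 5, 7, 9, 12 and summarized as trapezoidal AUC versus DMSO.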

[17] = CCTE_Shafer_MEA_dev_network_spike_peak: CCTE's Neural Network Formation Assay for Mean Number of Electrodes in Network Spike, Shafer Lab (AID 2284049; active = hit-call score of the fitted dose curve at least 0.9, where 1 is the maximum; inactive = score below 0.9;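 also: fitted for loss of signal meaning fewer electrodes in network spikes than DMSO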)
Method in brief: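 Continuous 12-day exposure of rat cortical cultures, starting at plating, on MEA plates. Endpoint: electrodes participating in network-spike peaks, AUC across DIV 5–12, DMSO as negative control.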

[18] = CCTE_Shafer_MEA_dev_spike_duration_mean: CCTE's Neural Network Formation Assay for Mean Spike Duration, Shafer Lab (AID 2284051; active = hit-call score of the fitted dose curve at least 0.9, where 1 is the maximum; inactive = score below 0.9;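 also: mean network spike duration pooled as area under curve over DIV 5 to 12 recordings; potency for a decrease in mean network spike duration versus DMSO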)
Method in brief: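 Rat cortical primary cultures, 48-well MEA (16 electrodes/well); compound from plating, renewed DIV 5, 9. Network spike duration (AxIS adaptive detector) recorded DIV 5/7/9/12, combined as trapezoidal AUC; loss direction vs DMSO.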

[19] = CCTE_Shafer_MEA_dev_network_spike_duration_std: CCTE's Neural Network Formation Assay for Standard Deviation of Network Spike Duration, Shafer Lab (AID 2284052; active = hit-call score of the fitted dose curve at least 0.9, where 1 is the maximum; inactive = score below 0.9;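 also: area under curve of spike duration SD across recording days 5 to 12; hits are decreases in network spike duration SD versus DMSO vehicle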)
Method in brief: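 Rat cortical cultures, 1.5 x 10^5 cells/well, exposed continuously from plating to DIV 12 with media/compound renewal at DIV 5, 9. Spontaneous activity recorded DIV 5/7/9/12, AxIS adaptive spike detector; AUC across days; negative direction vs DMSO.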

[20] = CCTE_Shafer_MEA_dev_per_network_spike_spike_number_mean: CCTE's Neural Network Formation Assay for Mean Number of Spikes in a Network Spike, Shafer Lab (AID 2284053; active = hit-call score of the fitted dose curve at least 0.9, where 1 is the maximum; inactive = score below 0.9;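 also: fitted as decrease in spikes per network spike relative to DMSO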)
Method in brief: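 Rat cortical primary cultures on 48-well MEA; compound from day 0, re-dosed with full media change DIV 5, 9. Recorded DIV 5, 7, 9, 12; spikes in 0.05 s window at network-spike peak ÷ total network spikes; AUC; loss vs DMSO.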

[21] = CCTE_Shafer_MEA_dev_per_network_spike_spike_percent: CCTE's Neural Network Formation Assay for Percent of Spikes in a Network Spike, Shafer Lab (AID 2284054; active = hit-call score of the fitted dose curve at least 0.9, where 1 is the maximum; inactive = score below 0.9)
Method in brief: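 Primary rat cortical neurons on 16-electrode MEA wells (PEI-coated, laminin at plating), exposed from day 0 with renewal at DIV 5 and 9; spikes within 0.05 s of network-spike peaks over total spikes, AUC across days 5, 7, 9, 12.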

[22] = CCTE_Shafer_MEA_dev_LDH: CCTE's Lactate Dehydrogenase Assay for Cytotoxicity in the Neural Network Formation Assay, Shafer Lab (AID 2284068);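 also: exposure for twelve days from plating with re-dosing on DIV 5 and 9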
Method in brief: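 Rat cortical primary neurons, MEA culture; dosing day 0–12, full medium plus compound exchange DIV 5, 9. Read-out: LDH enzyme activity, spectrophotometric. DMSO = negative control/baseline; signal loss → cytotoxicity.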

[23] = CCTE_Shafer_MEA_dev_AB: CCTE's Alamar Blue Assay for Cytotoxicity in the Neural Network Formation Assay, Shafer Lab (AID 2284083);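 also: resazurin reduction fluorescence as viability of cultured neurons; twelve days of exposure from plating with re-dosing on DIV 5 and 9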
Method in brief: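 Rat cortical primary cultures, 1.5 x 10^5 cells/well on MEA; continuous compound exposure over 12 days of network development, re-dosed with full medium change DIV 5 and 9. Alamar Blue fluorescence; loss of signal = cytotoxicity vs DMSO baseline.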

[24] = CCTE_Shafer_MEA_dev_mutual_information_norm: CCTE's Neural Network Formation Assay for Mutual Information Normalization, Shafer Lab (AID 2284091; active = hit-call score of the fitted dose curve at least 0.9, where 1 is the maximum; inactive = score below 0.9;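 also: mutual information between electrodes summarised as area under curve across four recording days; potency is for a decrease in mutual information relative to DMSO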)
Method in brief: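 Rat cortical cultures, 48-well MEA, continuous exposure DIV 0–12 with full media/compound change DIV 5 and 9. Readout: inter-electrode mutual information, AxIS adaptive spike detection; AUC across DIV 5/7/9/12 recordings; DMSO baseline, negative fitting direction.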

[25] = CCTE_Shafer_MEA_dev_correlation_coefficient_mean: CCTE's Neural Network Formation Assay for Mean Correlation Coefficient, Shafer Lab (AID 2284093; active = hit-call score of the fitted dose curve at least 0.9, where 1 is the maximum; inactive = score below 0.9;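 also: well mean pairwise spike train correlation integrated as AUC over recording days 5 to 12; potency fitted for loss of correlation relative to DMSO vehicle wells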)
Method in brief: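 Rat cortical cultures, 1.5 x 10^5 cells/well, dosed from day 0 for 12 days. Spontaneous spikes recorded DIV 5/7/9/12; electrode-pair correlation coefficients averaged, AUC taken. Fit in loss direction vs DMSO.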

[26] = UKN2_HCS_IMR90_neural_migration: University of Konstanz (UKN) Leist Lab Neural Crest Cell Migration Assay in human induced IMR90 Pluripotent Stem Cells (UKN2) (AID 2284204; active = hit-call score of the fitted dose curve at least 0.9, where 1 is the maximum; inactive = score below 0.9); details: actives raise or lower the signal
Method in brief: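 iPSC-derived IMR90 neural crest cells on PLO/laminin/fibronectin were seeded around silicone stoppers; after stopper removal, migration in N2-S medium with EGF and FGF ran 24 h before 24 h chemical exposure. Calcein-AM/Hoechst high-content imaging; bidirectional fit versus DMSO.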

[27] = IUF_NPC1b_proliferation_BrdU_72hr: Leibniz Research Institute for Environmental Medicine (IUF) 72-hour Neural Progenitor Cell Bromodeoxyuridine (BrdU) Proliferation Assay (NPC1b) (AID 2284207; active = hit-call score of the fitted dose curve at least 0.9, where 1 is the maximum; inactive = score below 0.9)
Method in brief: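 hNPC spheres (primary, GW 16-19 fetal cortex), single sphere/well, EGF+FGF medium; 72 h compound, no renewal; BrdU pulse last 16 h; luminescent ELISA; activity vs DMSO baseline; growth-factor withdrawal as positive control.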

[28] = IUF_NPC1a_proliferation_area_72hr: Leibniz Research Institute for Environmental Medicine (IUF) 72-hour Neural Progenitor Cell Proliferation Area Assay (NPC1a) (AID 2284208; active = hit-call score of the fitted dose curve at least 0.9, where 1 is the maximum; inactive = score below 0.9)
Method in brief: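 Read-out: increase in sphere area over 72 h by automated phase-contrast imaging, fitted in positive direction versus DMSO baseline. One hNPC sphere (0.25-0.35 mm) per well in EGF/FGF medium; growth-factor withdrawal served as positive control.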

[29] = IUF_NPC1_viability_72hr: Viability Assessment at 72 hours in the Leibniz Research Institute for Environmental Medicine (IUF) Neural Progenitor Cell Proliferation Assay (NPC1) (AID 2284209; active = hit-call score of the fitted dose curve at least 0.9, where 1 is the maximum; inactive = score below 0.9)
Method in brief: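 hNPC spheres, 1/well, EGF+FGF medium, 37C/5% CO2; dosed day 0, 72 h, no re-dosing. Resazurin reduction (alamar blue) fluorescence; DMSO = negative control/baseline; growth-factor-free wells as positive control.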

Measured: AC50

Chain of Cellular tumor antigen p53 (Homo sapiens) (P04637 whole entry, looked up): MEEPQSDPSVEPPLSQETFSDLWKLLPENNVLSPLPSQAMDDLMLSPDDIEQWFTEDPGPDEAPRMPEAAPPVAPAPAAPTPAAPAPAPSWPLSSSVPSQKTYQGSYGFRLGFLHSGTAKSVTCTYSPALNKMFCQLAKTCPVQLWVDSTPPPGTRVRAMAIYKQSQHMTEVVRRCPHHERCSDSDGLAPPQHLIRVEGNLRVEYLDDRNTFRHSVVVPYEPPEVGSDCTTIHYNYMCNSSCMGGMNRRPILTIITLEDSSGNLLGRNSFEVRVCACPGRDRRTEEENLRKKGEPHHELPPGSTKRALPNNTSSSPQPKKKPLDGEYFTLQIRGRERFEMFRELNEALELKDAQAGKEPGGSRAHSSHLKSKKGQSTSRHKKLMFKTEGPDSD

Cc1c(O)cccc1C(=O)N[C@@H](CSc1ccccc1)[C@H](O)CN1C[C@H]2CCCC[C@H]2C[C@H]1C(=O)NC(C)(C)C
active: [1] 36.3 µM and 18.7 µM | [2] 44.9 µM and 20.2 µM | [3] 21.6 µM and 21.1 µM | [4] 43.8 µM and 38.2 µM | [5] 27900 nM | [6] 66.8 µM and 35.3 µM | [7] 33.1 µM and 19.5 µM | [8] 46.8 µM and 23.1 µM | [9] 1430 nM | [10] 953 nM | [11] 664 nM | [12] 819 nM | [13] 311 nM | [14] 1510 nM | [15] 1090 nM | [16] 1560 nM | [17] 1260 nM | [18] 559 nM | [19] 1270 nM | [20] 1190 nM | [21] 6350 nM | [22] 7060 nM | [23] 10100 nM | [24] 772 nM | [25] 1780 nM | [27] 8000 nM | [28] 25000 nM | [29] 14000 nM
inactive: [26]
